# Experimental data: paper PMC7862700, “An all-to-all approach to the identification of sequence-specific readers for epigenetic DNA modifications on cytosine”
# Experiments:
# Assay in all cases: DAPPL (digital affinity profiling via proximity ligation, sequencing); 10 mM Tris-HCl pH 7.5, 50 mM NaCl, 1 mM DTT, 4% glycerol, room temperature, 30 min; GST-TFs on glutathione beads, 16-mer random dsDNA library, 0.1% formaldehyde crosslink after washing; high values mean tight binding
# FLI1 = molecular target: T1, FLI1 (Homo sapiens, UniProt Q01543 1-452); details: protein: recombinant; tags: N-terminal GST; dsDNA, one strand shown
# T1 sequence: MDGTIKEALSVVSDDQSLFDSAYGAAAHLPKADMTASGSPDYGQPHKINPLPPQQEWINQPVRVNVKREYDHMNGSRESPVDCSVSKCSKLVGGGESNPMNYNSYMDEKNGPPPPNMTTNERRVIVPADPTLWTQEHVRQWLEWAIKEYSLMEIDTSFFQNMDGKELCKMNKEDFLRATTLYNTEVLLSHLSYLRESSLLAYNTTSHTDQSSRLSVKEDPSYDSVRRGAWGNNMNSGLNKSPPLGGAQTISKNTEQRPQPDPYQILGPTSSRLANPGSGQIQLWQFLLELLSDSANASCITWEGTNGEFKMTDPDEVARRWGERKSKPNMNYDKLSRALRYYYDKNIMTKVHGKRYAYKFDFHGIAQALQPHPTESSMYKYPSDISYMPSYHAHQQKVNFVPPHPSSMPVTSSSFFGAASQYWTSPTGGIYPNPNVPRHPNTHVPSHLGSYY
# In short: (§1)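 A tag-only sample was pooled with DNA-barcoded human transcription factors that had been expressed in yeast as GST fusions and captured on glutathione beads. The pools were incubated for 30 min at room temperature with 200 nmole of a random double-stranded 16-mer DNA library in Tris/NaCl/DTT/glycerol buffer, then washed, crosslinked with 0.1% formaldehyde, proximity-ligated (BsaI/T4 ligase, 1 h, 37 °C), PCR-amplified and sequenced on an Illumina NextSeq500. Binding signal is each hexamer's read frequency for a factor divided by its frequency for the tag-only sample.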
# ELK1 = molecular target: T2, ELK1 (Homo sapiens, UniProt P19419 1-428); details: protein: recombinant; tags: N-terminal GST; dsDNA, one strand shown
# T2 sequence: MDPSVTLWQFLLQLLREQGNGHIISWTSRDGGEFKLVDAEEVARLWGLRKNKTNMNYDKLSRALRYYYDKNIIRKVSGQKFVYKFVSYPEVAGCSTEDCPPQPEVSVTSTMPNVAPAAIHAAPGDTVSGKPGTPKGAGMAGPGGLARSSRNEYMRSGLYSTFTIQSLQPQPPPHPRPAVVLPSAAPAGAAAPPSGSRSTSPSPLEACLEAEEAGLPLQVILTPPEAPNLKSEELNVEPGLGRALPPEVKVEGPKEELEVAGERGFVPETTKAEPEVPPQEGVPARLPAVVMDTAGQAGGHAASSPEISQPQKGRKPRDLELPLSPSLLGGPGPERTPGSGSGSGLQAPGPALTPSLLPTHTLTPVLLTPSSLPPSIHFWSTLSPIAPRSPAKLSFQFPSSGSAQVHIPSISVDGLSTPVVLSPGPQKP
# In short: as §1
# GABPA = molecular target: T3, GABPA (Homo sapiens, UniProt Q06546 1-454); details: protein: recombinant; tags: N-terminal GST; dsDNA, one strand shown
# T3 sequence: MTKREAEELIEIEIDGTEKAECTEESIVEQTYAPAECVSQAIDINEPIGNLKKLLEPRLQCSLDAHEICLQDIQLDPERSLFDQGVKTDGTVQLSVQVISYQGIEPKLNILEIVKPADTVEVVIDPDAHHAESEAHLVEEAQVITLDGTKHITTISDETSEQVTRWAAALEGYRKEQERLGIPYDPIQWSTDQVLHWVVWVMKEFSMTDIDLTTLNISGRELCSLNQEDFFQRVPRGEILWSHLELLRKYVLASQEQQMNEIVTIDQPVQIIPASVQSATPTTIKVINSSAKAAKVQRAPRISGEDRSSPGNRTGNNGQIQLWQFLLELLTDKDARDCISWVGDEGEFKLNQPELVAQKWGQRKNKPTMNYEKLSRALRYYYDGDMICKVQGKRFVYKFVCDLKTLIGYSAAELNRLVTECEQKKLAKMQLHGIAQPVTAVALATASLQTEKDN
# In short: as §1
# ERG = molecular target: T4, ERG (Homo sapiens, UniProt P11308 1-479); details: protein: recombinant; tags: N-terminal GST; dsDNA, one strand shown
# T4 sequence: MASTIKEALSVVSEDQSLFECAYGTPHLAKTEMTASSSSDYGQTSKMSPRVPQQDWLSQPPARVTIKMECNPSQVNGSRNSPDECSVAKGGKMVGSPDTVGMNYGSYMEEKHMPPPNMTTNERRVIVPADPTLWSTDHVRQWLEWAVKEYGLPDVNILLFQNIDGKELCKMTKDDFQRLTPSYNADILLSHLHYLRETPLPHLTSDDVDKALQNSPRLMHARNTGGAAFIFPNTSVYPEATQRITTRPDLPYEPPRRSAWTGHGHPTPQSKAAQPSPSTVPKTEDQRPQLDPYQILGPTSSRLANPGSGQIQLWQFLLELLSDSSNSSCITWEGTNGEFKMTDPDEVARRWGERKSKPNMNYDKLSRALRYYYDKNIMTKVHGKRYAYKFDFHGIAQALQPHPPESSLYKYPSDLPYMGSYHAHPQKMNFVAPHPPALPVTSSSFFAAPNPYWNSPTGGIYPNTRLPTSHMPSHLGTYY
# In short: as §1
# ELF1 = ELF1 (Homo sapiens, UniProt P32519 1-619); details: protein: recombinant; tags: N-terminal GST; dsDNA, one strand shown
# In short: as §1
# EHF = molecular target: T5, EHF (Homo sapiens, UniProt Q9NZC4 1-300); details: protein: recombinant; tags: N-terminal GST; dsDNA, one strand shown
# T5 sequence: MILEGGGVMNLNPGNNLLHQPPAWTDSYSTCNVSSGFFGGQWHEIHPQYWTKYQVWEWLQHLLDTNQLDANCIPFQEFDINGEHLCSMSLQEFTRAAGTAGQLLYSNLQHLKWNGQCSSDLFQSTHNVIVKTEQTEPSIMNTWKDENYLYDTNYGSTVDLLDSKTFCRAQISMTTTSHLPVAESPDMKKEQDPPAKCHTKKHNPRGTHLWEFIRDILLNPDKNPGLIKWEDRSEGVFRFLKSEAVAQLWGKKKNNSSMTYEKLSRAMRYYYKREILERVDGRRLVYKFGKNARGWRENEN
# In short: as §1
# SPI1 = SPI1 (Homo sapiens, UniProt P17947 1-270); details: protein: recombinant; tags: N-terminal GST; dsDNA, one strand shown
# In short: as §1
# SPIB = SPIB (Homo sapiens, UniProt Q01892 1-262); details: protein: recombinant; tags: N-terminal GST; dsDNA, one strand shown
# In short: as §1
# ELK3 = molecular target: T6, ELK3 (Homo sapiens, UniProt P41970 1-407); details: protein: recombinant; tags: N-terminal GST; dsDNA, one strand shown
# T6 sequence: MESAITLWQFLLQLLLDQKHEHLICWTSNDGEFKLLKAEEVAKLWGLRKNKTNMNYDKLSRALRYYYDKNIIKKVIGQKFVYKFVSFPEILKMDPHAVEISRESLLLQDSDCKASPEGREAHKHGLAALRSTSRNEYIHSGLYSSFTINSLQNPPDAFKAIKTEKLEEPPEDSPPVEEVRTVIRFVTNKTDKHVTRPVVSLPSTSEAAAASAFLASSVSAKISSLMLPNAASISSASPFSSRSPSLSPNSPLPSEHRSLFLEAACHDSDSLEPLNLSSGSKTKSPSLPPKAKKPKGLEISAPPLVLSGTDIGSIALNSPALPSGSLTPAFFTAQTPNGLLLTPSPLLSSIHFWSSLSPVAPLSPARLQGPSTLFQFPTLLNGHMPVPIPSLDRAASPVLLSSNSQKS
# In short: as §1
# FEV = molecular target: T7, FEV (Homo sapiens, UniProt Q99581 1-238); details: protein: recombinant; tags: N-terminal GST; dsDNA, one strand shown
# T7 sequence: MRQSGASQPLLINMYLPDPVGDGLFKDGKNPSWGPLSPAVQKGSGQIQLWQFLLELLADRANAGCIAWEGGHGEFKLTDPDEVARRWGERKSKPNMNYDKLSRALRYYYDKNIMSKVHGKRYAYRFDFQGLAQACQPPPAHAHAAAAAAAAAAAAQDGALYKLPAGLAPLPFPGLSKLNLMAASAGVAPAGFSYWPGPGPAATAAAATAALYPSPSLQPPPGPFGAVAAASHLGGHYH
# In short: as §1
# ETV5 = ETV5 (Homo sapiens, UniProt P41161 1-510); details: protein: recombinant; tags: N-terminal GST; dsDNA, one strand shown
# In short: as §1
# HSF1 = HSF1 (Homo sapiens, UniProt Q00613 1-529); details: protein: recombinant; tags: N-terminal GST; chain copies: 3; dsDNA, one strand shown
# In short: as §1
# SPIC = molecular target: T8, SPIC (Homo sapiens, UniProt Q8N5J4 1-248); details: protein: recombinant; tags: N-terminal GST; dsDNA, one strand shown
# T8 sequence: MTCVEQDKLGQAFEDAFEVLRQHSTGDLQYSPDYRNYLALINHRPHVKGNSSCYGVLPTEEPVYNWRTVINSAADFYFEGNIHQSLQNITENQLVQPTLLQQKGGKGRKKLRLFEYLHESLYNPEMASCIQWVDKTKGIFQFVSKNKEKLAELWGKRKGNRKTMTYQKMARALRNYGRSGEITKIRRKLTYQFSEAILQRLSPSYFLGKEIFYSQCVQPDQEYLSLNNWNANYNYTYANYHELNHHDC
# In short: as §1
# ELF4 = ELF4 (Homo sapiens, UniProt Q99607 1-663); details: protein: recombinant; tags: N-terminal GST; dsDNA, one strand shown
# In short: as §1
# ELK4 = molecular target: T9, ELK4 (Homo sapiens, UniProt P28324-2 1-405); details: protein: recombinant; tags: N-terminal GST; dsDNA, one strand shown
# T9 sequence: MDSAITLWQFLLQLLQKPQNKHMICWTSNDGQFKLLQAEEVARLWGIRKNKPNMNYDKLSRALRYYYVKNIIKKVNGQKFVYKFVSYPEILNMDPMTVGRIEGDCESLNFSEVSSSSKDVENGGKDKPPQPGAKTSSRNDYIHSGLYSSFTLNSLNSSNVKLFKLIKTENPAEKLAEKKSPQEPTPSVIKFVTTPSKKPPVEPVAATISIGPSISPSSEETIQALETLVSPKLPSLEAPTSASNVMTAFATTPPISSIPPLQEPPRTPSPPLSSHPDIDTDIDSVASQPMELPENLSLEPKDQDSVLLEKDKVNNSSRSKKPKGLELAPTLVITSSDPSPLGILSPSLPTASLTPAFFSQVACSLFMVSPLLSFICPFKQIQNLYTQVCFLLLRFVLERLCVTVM
# In short: as §1
# ETV2 = molecular target: T10, ETV2 (Homo sapiens, UniProt O00321 1-342); details: protein: recombinant; tags: N-terminal GST; dsDNA, one strand shown
# T10 sequence: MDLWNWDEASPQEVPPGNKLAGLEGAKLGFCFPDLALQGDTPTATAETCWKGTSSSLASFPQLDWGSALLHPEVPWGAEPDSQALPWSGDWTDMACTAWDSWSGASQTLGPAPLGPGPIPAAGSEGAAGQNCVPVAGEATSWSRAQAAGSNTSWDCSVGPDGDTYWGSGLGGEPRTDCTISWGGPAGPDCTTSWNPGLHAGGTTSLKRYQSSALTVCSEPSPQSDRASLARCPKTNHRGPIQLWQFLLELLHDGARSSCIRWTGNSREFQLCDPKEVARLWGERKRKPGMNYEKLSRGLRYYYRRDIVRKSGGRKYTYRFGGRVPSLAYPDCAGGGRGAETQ
# In short: as §1
# ELF3 = molecular target: T11, ELF3 (Homo sapiens, UniProt P78545 1-371); details: protein: recombinant; tags: N-terminal GST; dsDNA, one strand shown
# T11 sequence: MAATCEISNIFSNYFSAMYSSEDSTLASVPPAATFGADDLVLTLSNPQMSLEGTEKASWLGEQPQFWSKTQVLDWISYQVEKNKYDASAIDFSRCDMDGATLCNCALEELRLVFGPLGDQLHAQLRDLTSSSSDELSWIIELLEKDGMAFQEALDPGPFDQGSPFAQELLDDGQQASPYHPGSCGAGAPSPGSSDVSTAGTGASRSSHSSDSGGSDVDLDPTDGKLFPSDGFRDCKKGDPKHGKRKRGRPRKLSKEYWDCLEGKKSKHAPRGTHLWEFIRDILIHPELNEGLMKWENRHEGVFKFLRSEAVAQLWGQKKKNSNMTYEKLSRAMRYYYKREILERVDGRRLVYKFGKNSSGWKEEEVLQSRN
# In short: as §1
# CRX = CRX (Homo sapiens, UniProt O43186 1-299); details: protein: recombinant; tags: N-terminal GST; dsDNA, one strand shown
# In short: as §1
# ETV1 = ETV1 (Homo sapiens, UniProt P50549 1-477); details: protein: recombinant; tags: N-terminal GST; dsDNA, one strand shown
# In short: as §1
# Sequence of HSF1 (Q00613 whole entry): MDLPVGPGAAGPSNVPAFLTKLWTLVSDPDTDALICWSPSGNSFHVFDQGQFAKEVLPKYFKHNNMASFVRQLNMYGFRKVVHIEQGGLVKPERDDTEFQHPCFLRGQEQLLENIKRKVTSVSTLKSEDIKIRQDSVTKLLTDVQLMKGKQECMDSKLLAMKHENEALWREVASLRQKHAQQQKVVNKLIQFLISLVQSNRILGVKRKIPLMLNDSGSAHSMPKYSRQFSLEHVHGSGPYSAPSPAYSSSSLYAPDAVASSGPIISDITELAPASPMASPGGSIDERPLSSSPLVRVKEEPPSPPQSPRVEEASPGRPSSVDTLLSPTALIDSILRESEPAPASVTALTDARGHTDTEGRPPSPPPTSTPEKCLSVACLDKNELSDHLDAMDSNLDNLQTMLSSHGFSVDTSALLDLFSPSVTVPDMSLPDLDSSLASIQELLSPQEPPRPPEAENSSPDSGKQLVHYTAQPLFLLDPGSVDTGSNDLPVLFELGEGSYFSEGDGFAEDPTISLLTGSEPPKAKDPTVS
# Sequence of ETV1 (P50549 whole entry): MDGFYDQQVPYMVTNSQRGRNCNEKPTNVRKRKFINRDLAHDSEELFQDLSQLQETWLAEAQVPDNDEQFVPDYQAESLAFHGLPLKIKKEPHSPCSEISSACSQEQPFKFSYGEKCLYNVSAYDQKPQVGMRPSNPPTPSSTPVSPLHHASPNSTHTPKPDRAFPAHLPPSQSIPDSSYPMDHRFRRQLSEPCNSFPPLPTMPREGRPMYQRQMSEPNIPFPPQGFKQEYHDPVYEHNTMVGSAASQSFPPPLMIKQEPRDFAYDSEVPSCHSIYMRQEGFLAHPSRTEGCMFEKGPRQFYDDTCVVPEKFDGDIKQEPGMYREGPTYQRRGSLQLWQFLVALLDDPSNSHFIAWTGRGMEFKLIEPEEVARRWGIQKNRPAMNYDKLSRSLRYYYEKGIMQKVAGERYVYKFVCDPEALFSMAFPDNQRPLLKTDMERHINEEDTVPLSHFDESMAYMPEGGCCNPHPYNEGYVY
# Sequence of ETV5 (P41161 whole entry): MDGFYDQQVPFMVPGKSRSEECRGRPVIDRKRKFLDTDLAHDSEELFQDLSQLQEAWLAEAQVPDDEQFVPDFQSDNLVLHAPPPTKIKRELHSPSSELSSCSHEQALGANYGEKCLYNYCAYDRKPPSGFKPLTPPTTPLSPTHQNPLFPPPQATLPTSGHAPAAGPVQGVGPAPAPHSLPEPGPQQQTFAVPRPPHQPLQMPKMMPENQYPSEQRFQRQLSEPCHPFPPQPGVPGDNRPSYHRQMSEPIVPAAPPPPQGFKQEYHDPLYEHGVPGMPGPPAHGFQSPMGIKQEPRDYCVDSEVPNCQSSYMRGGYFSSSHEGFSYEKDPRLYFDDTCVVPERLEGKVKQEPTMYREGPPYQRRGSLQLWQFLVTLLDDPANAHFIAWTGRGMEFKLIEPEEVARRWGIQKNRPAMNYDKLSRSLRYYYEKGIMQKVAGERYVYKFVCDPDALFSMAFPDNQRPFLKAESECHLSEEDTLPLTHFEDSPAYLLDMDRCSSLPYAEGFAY
# Sequence of ELF4 (Q99607 whole entry): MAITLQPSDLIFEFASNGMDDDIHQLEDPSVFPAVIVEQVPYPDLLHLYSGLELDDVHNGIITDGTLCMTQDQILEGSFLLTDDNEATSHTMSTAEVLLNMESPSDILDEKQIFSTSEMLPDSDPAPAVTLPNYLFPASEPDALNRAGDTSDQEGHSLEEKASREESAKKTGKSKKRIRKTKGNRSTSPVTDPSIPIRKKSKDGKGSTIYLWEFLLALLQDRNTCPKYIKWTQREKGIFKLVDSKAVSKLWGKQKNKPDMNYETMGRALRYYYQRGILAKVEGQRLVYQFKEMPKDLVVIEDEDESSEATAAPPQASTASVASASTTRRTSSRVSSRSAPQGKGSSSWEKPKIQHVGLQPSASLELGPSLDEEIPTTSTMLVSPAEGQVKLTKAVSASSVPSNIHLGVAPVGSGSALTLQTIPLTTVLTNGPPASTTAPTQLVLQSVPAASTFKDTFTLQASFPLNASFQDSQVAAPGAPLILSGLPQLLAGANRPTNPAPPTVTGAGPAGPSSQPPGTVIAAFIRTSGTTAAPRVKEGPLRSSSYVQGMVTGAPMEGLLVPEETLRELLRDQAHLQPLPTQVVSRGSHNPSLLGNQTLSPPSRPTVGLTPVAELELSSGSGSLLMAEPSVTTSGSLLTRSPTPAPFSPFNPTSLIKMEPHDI
# Sequence of ELF1 (P32519 whole entry): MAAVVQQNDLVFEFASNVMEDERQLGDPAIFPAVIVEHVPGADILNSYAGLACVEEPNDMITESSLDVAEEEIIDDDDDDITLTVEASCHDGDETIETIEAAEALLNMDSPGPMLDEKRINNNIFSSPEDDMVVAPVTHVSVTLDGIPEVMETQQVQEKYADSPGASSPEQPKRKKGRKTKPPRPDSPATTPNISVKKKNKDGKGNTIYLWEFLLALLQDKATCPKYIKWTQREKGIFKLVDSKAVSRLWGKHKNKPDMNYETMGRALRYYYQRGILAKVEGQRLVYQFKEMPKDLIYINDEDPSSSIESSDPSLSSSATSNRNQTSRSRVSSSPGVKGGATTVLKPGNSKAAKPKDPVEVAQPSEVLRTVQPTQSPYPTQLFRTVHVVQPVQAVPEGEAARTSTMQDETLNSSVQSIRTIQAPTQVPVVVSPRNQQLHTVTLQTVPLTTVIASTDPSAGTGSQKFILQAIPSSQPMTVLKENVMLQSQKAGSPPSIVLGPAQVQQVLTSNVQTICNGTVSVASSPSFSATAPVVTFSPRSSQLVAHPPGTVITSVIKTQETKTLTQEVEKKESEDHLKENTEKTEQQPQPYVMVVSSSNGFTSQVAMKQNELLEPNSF
# Sequence of CRX (O43186 whole entry): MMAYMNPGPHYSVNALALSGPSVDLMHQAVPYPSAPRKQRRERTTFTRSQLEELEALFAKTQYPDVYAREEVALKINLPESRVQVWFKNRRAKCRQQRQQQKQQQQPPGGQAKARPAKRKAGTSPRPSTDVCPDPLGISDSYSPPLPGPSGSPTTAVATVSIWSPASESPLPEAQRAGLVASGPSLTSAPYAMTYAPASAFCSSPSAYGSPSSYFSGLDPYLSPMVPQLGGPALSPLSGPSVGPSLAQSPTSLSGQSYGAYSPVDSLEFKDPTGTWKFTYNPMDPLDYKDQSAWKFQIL
# Sequence of SPIB (Q01892 whole entry): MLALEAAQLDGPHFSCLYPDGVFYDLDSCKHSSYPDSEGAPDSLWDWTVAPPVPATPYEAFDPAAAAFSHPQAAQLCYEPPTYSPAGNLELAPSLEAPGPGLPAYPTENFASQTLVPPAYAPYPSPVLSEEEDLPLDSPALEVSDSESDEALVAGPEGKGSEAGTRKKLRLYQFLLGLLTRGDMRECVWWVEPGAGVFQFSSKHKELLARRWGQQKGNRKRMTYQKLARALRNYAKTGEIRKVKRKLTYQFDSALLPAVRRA
sequence,measurement,setting,value
CCATAT,binding signal,FLI1,"1.23 fold enrichment (6-mer frequency, TF over GST control)"
same,binding signal,ELK1,"1.24 fold enrichment (6-mer frequency, TF over GST control)"
same,binding signal,GABPA,"1.19 fold enrichment (6-mer frequency, TF over GST control)"
same,binding signal,ERG,"1.37 fold enrichment (6-mer frequency, TF over GST control)"
same,binding signal,ELF1,"1.22 fold enrichment (6-mer frequency, TF over GST control)"
same,binding signal,EHF,"1.22 fold enrichment (6-mer frequency, TF over GST control)"
same,binding signal,SPI1,"1.16 fold enrichment (6-mer frequency, TF over GST control)"
same,binding signal,SPIB,"1.26 fold enrichment (6-mer frequency, TF over GST control)"
same,binding signal,ELK3,"1.26 fold enrichment (6-mer frequency, TF over GST control)"
same,binding signal,FEV,"1.24 fold enrichment (6-mer frequency, TF over GST control)"
same,binding signal,ETV5,"1.24 fold enrichment (6-mer frequency, TF over GST control)"
same,binding signal,HSF1,"1.12 fold enrichment (6-mer frequency, TF over GST control)"
same,binding signal,SPIC,"1.31 fold enrichment (6-mer frequency, TF over GST control)"
same,binding signal,ELF4,"1.17 fold enrichment (6-mer frequency, TF over GST control)"
same,binding signal,ELK4,"1.13 fold enrichment (6-mer frequency, TF over GST control)"
same,binding signal,ETV2,"1.29 fold enrichment (6-mer frequency, TF over GST control)"
same,binding signal,ELF3,"1.37 fold enrichment (6-mer frequency, TF over GST control)"
same,binding signal,CRX,"1.09 fold enrichment (6-mer frequency, TF over GST control)"
same,binding signal,ETV1,"1.2 fold enrichment (6-mer frequency, TF over GST control)"
